The nature of assay [1]: optical density shifts of acrAB sulA E. coli – strain DRC41, OD650, 48 h, E. coli filamentation inducer project, primary screen (AID 1152).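 Also: E. coli MC1000 strain DRC41 lacking acrAB efflux pump and sulA.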 To be noted: higher = more signal, called active from +8 up or from −8 down.
Assay [2] is described as follows: probe aLefty1 binding on compound microarray – biochemical, small-molecule microarray, 635/667 nm fluorescence, primary screen (AID 1153).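 Also: score merges spot fluorescence with signal-to-noise ratio from the scanned slide images.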 To be noted: higher = more signal.
Assay [3] is described as follows: plasmodial surface anion channel blockers, osmotic lysis – cell-based, P. falciparum Indochina, OD700, 1 h, primary screen (AID 1154). To be noted: P. falciparum Indochina infected RBC osmotic lysis, higher = more signal, called active from +8 up or from −8 down.
Assay [4] in a line: plasmodial surface anion channel blockers, osmotic lysis – cell-based, P. falciparum Indochina, OD700, 2 h, primary screen (AID 1155).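 Also: lysis reports solute entry through the parasite surface anion channel PSAC.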 To be noted: P. falciparum Indochina infected erythrocytes, higher = more signal, called active from +8 up or from −8 down.
Assay [5] can be described thus: changes in parasitized red cell lysis, either direction – P. falciparum Indochina, OD700, 3 h, PSAC antagonist project, primary screen (AID 1156). To be noted: P. falciparum-infected erythrocytes, osmotic lysis, higher = more signal, called active from +8 up or from −8 down.
The nature of assay [6]: plasmodial surface anion channel blockers, osmotic lysis – cell-based, P. falciparum Indochina, OD700, 18 h, primary screen (AID 1157). To be noted: P. falciparum Indochina infected erythrocytes, osmotic lysis OD700, 18 h; higher = more signal, called active from +8 up or from −8 down.
A short description of assay [7]: S6 kinase pathway phospho-S6 level changes – cell-based, A549, cytoblot, luminescence, serum-stimulated, primary screen (AID 1158).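 Also: serum-stimulated A549 lung adenocarcinoma cells; signal is phosphorylated S6 detected by cytoblot immunostaining with HRP secondary.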 To be noted: 5 h, higher = more signal.
Assay [8] addresses NADPH oxidase 2 (Homo sapiens) (UniProt P04839). The assay can be described thus: compounds shifting NOX2 Amplex Red fluorescence – cell-based, HEK293-NOX2, PMA-stimulated, NOX inhibitor project, primary screen (AID 1159). Also: test concentration not given here. To be noted: 45 min, higher = more signal, called active from +8 up or from −8 down.
In assay [9] the target is NADPH oxidase 4 (Homo sapiens) (UniProt Q9NPH5). Description: compounds shifting NOX4 Amplex Red fluorescence – cell-based, HEK293-NOX4, tetracycline-induced, NOX inhibitor project, primary screen (AID 1160). To be noted: HEK293-NOX4, Amplex Red H2O2 fluorescence, 45 min; higher = more signal, called active from +8 up or from −8 down.
Sequence of NADPH oxidase 4 (Homo sapiens) (Q9NPH5 whole entry, looked up): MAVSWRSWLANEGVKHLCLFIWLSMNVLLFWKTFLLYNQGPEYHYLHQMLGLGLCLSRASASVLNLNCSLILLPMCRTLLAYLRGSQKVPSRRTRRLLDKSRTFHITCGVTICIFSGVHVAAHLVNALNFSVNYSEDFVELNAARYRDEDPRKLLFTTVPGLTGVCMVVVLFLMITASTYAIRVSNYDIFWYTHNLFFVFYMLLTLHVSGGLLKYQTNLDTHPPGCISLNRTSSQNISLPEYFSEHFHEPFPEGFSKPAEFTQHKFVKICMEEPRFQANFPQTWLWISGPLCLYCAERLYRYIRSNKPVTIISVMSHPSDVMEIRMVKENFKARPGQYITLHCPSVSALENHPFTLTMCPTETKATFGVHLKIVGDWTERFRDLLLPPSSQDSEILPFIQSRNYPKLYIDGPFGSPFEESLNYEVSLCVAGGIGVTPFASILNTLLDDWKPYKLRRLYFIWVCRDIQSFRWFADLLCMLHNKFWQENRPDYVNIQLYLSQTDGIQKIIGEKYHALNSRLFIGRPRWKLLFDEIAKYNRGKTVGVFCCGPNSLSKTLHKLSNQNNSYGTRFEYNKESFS
Assay [10] concerns the target NADPH oxidase 5 (Homo sapiens) (UniProt Q96PH1). The assay can be described thus: compounds shifting NOX5 Amplex Red fluorescence – cell-based, HEK293-NOX5, NOX inhibitor project, primary screen (AID 1161). To be noted: HEK293-NOX5, ionomycin, 45 min, higher = more signal.
Assay [11] in a line: compound effects on lung adenocarcinoma cell viability – A549, calcein-AM fluorescence, 48 h, basal, profiling panel (AID 1162). Also: test concentration not given here. To be noted: higher = more signal.
Assay [12] in a line: compound effects on differentiated 3T3-L1 adipocyte viability – cell-based, 3T3-L1 adipocytes, calcein-AM fluorescence, 48 h, basal, profiling panel (AID 1163). Also: test concentration not given here. To be noted: 3T3-L1 adipocytes viability, higher = more signal.
Assay [13] can be described thus: compound effects on hepatocellular carcinoma cell viability – HepG2, calcein-AM fluorescence, 48 h, basal, profiling panel (AID 1164). Also: test concentration not given here. To be noted: higher = more signal.
The nature of assay [14]: compound effects on multiple myeloma cell viability – MM1S, calcein-AM fluorescence, 48 h, basal, profiling panel (AID 1165).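 Also: viability of MM1S multiple myeloma cells under basal unstimulated conditions; test concentration not given here.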 To be noted: higher = more signal.
A short description of assay [15]: calcein-AM signal in unstimulated myeloma cells – cell-based, calcein-AM fluorescence, 48 h, PK04 Diversity Set, profiling panel (AID 1166).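 Also: cells grown under basal conditions without added stimulus; test concentration not given here.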 To be noted: RPMI8226 myeloma viability, higher = more signal.
The nature of assay [16]: JC-1 mitochondrial signal, unstimulated HepG2 cells – cell-based, JC-1 fluorescence, 24 h, 100 nL compound, profiling panel (AID 1167). Also: test concentration not given here. To be noted: HepG2 mitochondrial potential, higher = more signal.
The nature of assay [17]: JC-1 mitochondrial signal, unstimulated adipocytes – cell-based, JC-1 fluorescence, 3T3-L1 adipocytes, 24 h, 100 nL compound, profiling panel (AID 1168). Also: test concentration not given here. To be noted: JC-1 mitochondrial fluorescence, higher = more signal, called active from +8 up or from −8 down.
A short description of assay [18]: JC-1 mitochondrial signal, unstimulated myeloma cells – cell-based, JC-1 fluorescence, RPMI8226, 24 h, 100 nL compound, profiling panel (AID 1169). Also: test concentration not given here. To be noted: JC-1 mitochondrial potential fluorescence, higher = more signal.
The nature of assay [19]: JC-1 mitochondrial signal, unstimulated MM1S myeloma – cell-based, JC-1 fluorescence, 24 h, 100 nL compound, profiling panel (AID 1170). Also: test concentration not given here. To be noted: MM1S mitochondrial potential, higher = more signal.
The nature of assay [20]: resazurin metabolic signal in A549 cells – cell-based, resazurin fluorescence, 24 h, PK04 Diversity Set, profiling panel (AID 1171). Also: test concentration not given here. To be noted: A549 viability, higher = more signal, called active from +8 up or from −8 down.

The source made the active and inactive calls.

Sequence of NADPH oxidase 5 (Homo sapiens) (Q96PH1 whole entry, looked up): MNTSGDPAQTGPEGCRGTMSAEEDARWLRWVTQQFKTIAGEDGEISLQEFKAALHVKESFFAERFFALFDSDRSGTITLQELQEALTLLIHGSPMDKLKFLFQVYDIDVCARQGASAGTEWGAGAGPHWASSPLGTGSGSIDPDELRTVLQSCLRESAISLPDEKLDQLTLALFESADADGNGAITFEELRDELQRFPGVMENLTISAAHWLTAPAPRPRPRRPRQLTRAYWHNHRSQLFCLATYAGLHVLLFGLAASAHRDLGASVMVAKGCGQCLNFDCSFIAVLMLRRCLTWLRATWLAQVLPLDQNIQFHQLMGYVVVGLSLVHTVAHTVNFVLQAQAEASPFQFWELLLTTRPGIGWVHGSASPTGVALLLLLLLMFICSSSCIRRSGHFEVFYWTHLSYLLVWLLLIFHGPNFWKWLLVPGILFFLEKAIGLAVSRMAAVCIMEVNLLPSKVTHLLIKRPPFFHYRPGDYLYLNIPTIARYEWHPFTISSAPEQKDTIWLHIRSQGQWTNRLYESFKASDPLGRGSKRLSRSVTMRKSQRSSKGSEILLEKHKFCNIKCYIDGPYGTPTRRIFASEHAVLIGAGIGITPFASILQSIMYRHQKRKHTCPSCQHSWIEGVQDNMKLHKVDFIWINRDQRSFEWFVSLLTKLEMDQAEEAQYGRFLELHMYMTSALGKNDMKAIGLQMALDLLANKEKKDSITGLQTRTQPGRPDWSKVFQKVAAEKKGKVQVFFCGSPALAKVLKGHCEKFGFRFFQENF
Sequence of NADPH oxidase 2 (Homo sapiens) (P04839 whole entry, looked up): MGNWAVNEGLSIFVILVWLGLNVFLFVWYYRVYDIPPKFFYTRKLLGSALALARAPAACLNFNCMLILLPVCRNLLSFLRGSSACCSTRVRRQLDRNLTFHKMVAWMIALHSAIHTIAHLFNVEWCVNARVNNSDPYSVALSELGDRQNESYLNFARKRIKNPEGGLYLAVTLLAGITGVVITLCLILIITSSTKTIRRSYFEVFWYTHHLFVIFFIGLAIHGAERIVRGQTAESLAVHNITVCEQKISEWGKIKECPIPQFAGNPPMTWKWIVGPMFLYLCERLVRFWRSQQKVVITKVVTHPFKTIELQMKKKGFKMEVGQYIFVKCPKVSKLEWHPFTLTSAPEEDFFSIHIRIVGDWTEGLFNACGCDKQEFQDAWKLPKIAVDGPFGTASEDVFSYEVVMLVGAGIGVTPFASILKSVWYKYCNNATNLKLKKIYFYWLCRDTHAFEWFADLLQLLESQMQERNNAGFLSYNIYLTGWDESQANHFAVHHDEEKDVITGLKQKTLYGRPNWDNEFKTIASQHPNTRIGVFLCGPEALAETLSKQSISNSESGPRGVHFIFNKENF

Turning to `COC(=O)[C@@H]1CC[C@H](C)[C@@H](c2ccc(C)cc2)N1C(=O)c1ccc(C=NOC[C@@H](C)[C@H](OCc2ccccc2)C(C)C)cc1`, the z-score was -1.07 (inactive) in assay [1]; 1.25 (inactive) in assay [3]; -1.62 (inactive) in assay [4]; -0.467 (inactive) in assay [5]; -1.35 (inactive) in [6]; 2.57 in assay [7]. Moreover, the z-score in assay [8] is -1.28 (inactive); in assay [9], -0.428 (inactive); in assay [10], 0.388; in [11], 0.188; in [12], 0.903; in assay [13], 2.13. For the same compound, the z-score in assay [14] is -0.168; in assay [15], -0.0791; in assay [16], 1.6; in assay [17], -0.483 (inactive); in assay [18], -0.998; in [19] it was -1.01. In assay [20], the z-score is -1.19 (inactive). The same compound returned a composite z-score in assay [2] of -0.18.

Turning to `CCOC(=O)[C@H](Cc1ccccc1)NC(=O)CCC1CC(OC(=O)NCc2cccc3ccccc23)CC2(CCCC(COC(=O)NCC(c3ccccc3)c3ccccc3)O2)O1` (stereo not given in full), the z-score was -0.0812 (inactive) in [1]; 9.16 (active) in assay [3]; 1.24 (inactive) in [4]; -1.06 (inactive) in [5]; -0.343 (inactive) in assay [6]; 0.704 in assay [7]. For the same compound, the z-score in [8] is 0.782 (inactive); in [9], 0.674 (inactive); in [10] it was 0.347; in assay [11] it was 1.15; in assay [12], -0.0155; in assay [13], -0.808. For the same compound, the z-score was -3.22 in assay [14]; 0.632 in assay [15]; 0.353 in assay [16]; -0.151 (inactive) in assay [17]; -0.107 in [18]; -0.886 in [19]. In assay [20], the z-score is 1.36 (inactive). The compound also registered a composite z-score in assay [2] of -0.116.

For the compound `O=C1OCCC=C1C(O)CCc1ccccc1` (stereo not given), the z-score in assay [1] was -0.27 (inactive); in [3], 0.512 (inactive); in assay [4] it was -0.57 (inactive); in assay [5], -0.177 (inactive); in [6], -0.193 (inactive); in [7], -0.136. The z-score in assay [8] is -0.428 (inactive); in assay [9], 0.0181 (inactive); in [10], 0.111; in [11], 0.0955; in [12] it was -0.831; in [13] it was -0.354. In addition, the z-score in [14] was -0.575; in [15], 0.146; in assay [16], -0.895; in assay [17], -0.54 (inactive); in assay [18], 0.0715; in assay [19], -0.517. Also, the z-score in [20] was -0.0147 (inactive). Further, in [2], the composite z-score is -0.057.

On to `COC(=O)[C@H](C)NC(=O)CCC1CC(OC(=O)NCCc2ccc(F)cc2)CC2(CCCC(COC(=O)NCc3cccc(C(F)(F)F)c3)O2)O1` (stereo not given in full), for which the z-score in assay [1] was 0.419 (inactive); in [3], 9.11 (active); in [4], 0.445 (inactive); in assay [5], -0.45 (inactive); in assay [6], 0.125 (inactive); in assay [7], -0.416. Besides, the z-score in [8] was 1.23 (inactive); in [9] it was -1.65 (inactive); in assay [10], -1.14; in assay [11], -0.925; in [12], 0.704; in assay [13], -1.69. The z-score is -3.48 in [14]; -0.416 in assay [15]; -0.15 in [16]; -0.835 (inactive) in [17]; 0.54 in assay [18]; 0.533 in assay [19]. For the same compound, the z-score in [20] was -0.0257 (inactive). In assay [2], this compound showed a composite z-score of -0.181.

Regarding `CON=C[C@@H](NS(=O)(=O)c1ccc(C)cc1)[C@H](C)C=CCC(=O)OC`, the z-score is -1.47 (inactive) in assay [1]; 0.553 (inactive) in assay [3]; 0.849 (inactive) in assay [4]; -0.459 (inactive) in assay [5]; 0.539 (inactive) in [6]; 0.22 in assay [7]. Besides, the z-score in [8] was -0.153 (inactive); in assay [9], -0.345 (inactive); in [10], -0.415; in assay [11], 1.19; in assay [12], -0.951; in assay [13], 0.244. Besides, the z-score is 0.561 in assay [14]; 0.226 in [15]; 0.271 in assay [16]; -0.95 (inactive) in assay [17]; -0.0325 in assay [18]; 0.0264 in [19]. Further, in assay [20], the z-score was -0.262 (inactive). The compound also yielded a composite z-score in assay [2] of -0.0984.
